Compound activity from PubChem.
Only a selection was taken, and hits are over-represented in it overall.
Tg IFNy HTS – inhibitors of Toxoplasma gondii growth with IFN-gamma. activity change, negative = inhibition, % (no concentration beside the values). Toxoplasma gondii growth in IFN-gamma-treated host cells; stronger effect = lower value. actives 3.8% (n = 69,000). AID 1259416; in the data active means activity change below about -70%, passing the limit was not always enough;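 further: host cells are HeLa cells infected with Toxoplasma gondii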
Large screens that a line does not name were inactive; ! = a repeat was not active.

CC(=O)Cn1nnc2ccccc2c1=O	none
CC(C)CC(=O)Nc1ccc(S(=O)(=O)N2CCC3(CC2)Nc2cc(F)ccc2-n2cccc23)cc1	Tg IFNy HTS -77
Cc1c2oc3c(C)ccc(C(=O)N[C@@H]4C(=O)N[C@H](C(C)C)C(=O)N5CCC[C@H]5C(=O)N(C)CC(=O)N(C)[C@@H](C(C)C)C(=O)O[C@@H]4C)c3nc-2c(C(=O)N[C@@H]2C(=O)N[C@H](C(C)C)C(=O)N3CCC[C@H]3C(=O)N(C)CC(=O)N(C)[C@@H](C(C)C)C(=O)O[C@@H]2C)c(N)c1=O	Tg IFNy HTS -82
O=C(c1cnc2ccccn2c1=O)N1CCCC(Cn2cc(C3CC3)nn2)C1 (stereo not drawn)	none
O=C(NCCCCc1ccccc1)c1ccccc1	Tg IFNy HTS -82
C/C=C/c1ccc(C2[C@H]3CNC[C@@H]2N3C(=O)NCCC)cc1 (stereo partly drawn)	none
COc1nc2cc(C)ccc2cc1CN(CCc1ccccc1)Cc1ccncc1	none
N#Cc1cccc(NC2COC3(CCN(C(=O)NC4CC4)C3)C2)n1 (stereo not drawn)	none
Cc1ccc(C(=O)O)cc1NC(=O)c1cccs1	none
CC(C)NC(=O)N1CCO[C@]2(CCC[C@H]2COCc2nccs2)C1	none
CC(=O)NC(Cc1c[nH]c2ccccc12)C(=O)OCc1cc(C(F)(F)F)cc(C(F)(F)F)c1 (stereo not drawn)	none
COc1ccc(OC)c(S(=O)(=O)Oc2ccccn2)c1	none
COc1cc2cc(C#N)c(SCC(=O)NCc3ccc4c(c3)OCO4)nc2cc1OC	none
COC(=O)c1cccc(CN2CCC2c2ccc(F)cc2)n1 (stereo not drawn)	none
CCn1nc(C)cc1C(=O)N1CC[C@@H](OC)[C@@H]2CN(CC3CC3)C[C@@H]21	none
O=C(Oc1ccc(Cl)c2cccnc12)c1cccnc1	none
COc1ccc2c(c1)NC1(CCN(C(=O)Cc3ccc(C)cc3)CC1)c1cccn1-2	none
O=C(O)CCc1ccc(-c2cccs2)[nH]1	none
COc1ccc(CNC(=O)C2CCCN(Cc3nc(-c4cccc(C)c4)oc3C)C2)cc1 (stereo not drawn)	Tg IFNy HTS -83
Cc1cc(-c2onc(C)c2C(=O)Oc2ccc(Cl)cc2)no1	none
COC(=O)c1cnc(Sc2ccc(Cl)cc2)nc1C(F)(F)F	Tg IFNy HTS -101
CC(C)CN1CCC2(CC1)CN(C(=O)c1cscn1)C2	none
Cc1ccc(CN2CCC3(CC2)N=C(c2ccc(C)cc2)C(=O)N3)cc1	none
c1ccc(-c2ccccn2)nc1	none
O=S(=O)(c1ccc2ccccc2c1)N1CCN(c2nnnn2-c2ccccc2)CC1	none
O=C(CC(SC(=O)c1ccccc1)c1ccc(Cl)cc1)c1ccccc1 (stereo not drawn)	none
Cc1cc(C)c(NC(=O)Cn2c(=O)cc(-c3nc(C4CC4)no3)c3ccccc32)c(C)c1	none
Cc1c(-c2ccccc2)n[nH]c1C(=O)N1CCC(c2ccccc2C(=O)O)C1 (stereo not drawn)	none
CCN1CCC2(CC1)OC(=O)C(C)=C2C(=O)NCCCN(C)C1CCCCC1	none
CC(C)NC(=O)N1CCC2(CC1)c1ncc(-c3ccnn3C)n1CCN2C	Tg IFNy HTS -89
Cc1nn(CC(=O)N2CCN(c3ccccc3)CC2)c(=O)c2nc(-c3ccccc3)sc12	none
COc1ccccc1C(=O)C1C(=O)NC2(C)CC1c1cc(Cl)ccc1O2 (stereo not drawn)	none
CC(=O)N1CCc2c([nH]c3ccccc23)C12C(=O)N(CCC(C)C)c1ccccc12 (stereo not drawn)	none
O=c1[nH]c(=O)n([C@H]2C[C@H](O)[C@@H](CO)O2)cc1C(F)(F)F	Tg IFNy HTS -77!
CCN1c2cc(C)ccc2-n2cccc2C12CCN(S(=O)(=O)c1ccc(C)cc1)CC2	Tg IFNy HTS -86
CC(C)n1nc(Cn2cccn2)c2c1CNC2	none
CC1CCCCN1S(=O)(=O)c1ccc2c(c1)CCC(=O)N2CC(=O)NCCc1ccccc1 (stereo not drawn)	none
CCOCC12CCCOC1CCN(C(=O)C1=CCCC1)C2 (stereo not drawn)	none
CN1C(=O)c2cc(NC(=O)NCc3ccccc3)ccc2OC[C@H]2O[C@H](CC(=O)NCC3CCCCC3)CC[C@H]21	none
COc1ccc(NC(=O)N2CCC(c3nc(C(=O)N4CCCCC4)c(C)o3)CC2)cc1F	none
O=C(c1cc2n(n1)CCN(Cc1ccccc1)C2)N1CCCCC1CCO (stereo not drawn)	none
CC(C)(C)c1csc(-c2ccc(Cc3cc(-c4ccc(F)cc4)n[nH]c3=O)cc2)n1	none
CC1CCc2cc(F)ccc2N1C(=O)CSc1ncc(-c2ccccc2)n1C1CCCC1 (stereo not drawn)	Tg IFNy HTS -80.1
Cc1cc(C)c(NC(=O)C(=O)NCCc2sc(-c3cccc(F)c3)nc2C)c(C)c1	none
COC(=O)c1c(NCc2ccc(C)o2)c2cccc(Cl)c2[nH]c1=O	none
COC1C2CCC1N(S(=O)(=O)c1cccs1)C2 (stereo not drawn)	Tg IFNy HTS -77
O=C(NC1CCCc2c1cnn2-c1ccc(F)cc1)c1ccncc1 (stereo not drawn)	none
O=C1CC(c2ccccc2)=NN1c1ccccc1	none
CCC(NC(=O)CC(=O)Nc1ccc(C)c(Cl)c1)c1nc(C)no1 (stereo not drawn)	none
CC(=O)CC1(O)C(=O)N(CCOc2ccccc2)c2ccccc21 (stereo not drawn)	none
Cc1ccc(Sc2c(Sc3ccc(C)cc3)c(=O)c2=O)cc1	Tg IFNy HTS -88
Cc1oc(-c2ccco2)nc1CN1CC[C@H](O)[C@@H](O)C1	none
CC1(C)C(=O)NCCN1C(=O)CSc1nccc(-c2ccccc2)n1	none
CC(C)COC(=O)c1nc(Cl)c(Cl)c(N)c1Cl	Tg IFNy HTS -96
Cc1nc(SCC(=O)N2CCN(c3ncc4c(n3)CCOC4)CC2)oc1C	none
